Source: PubChem BioAssay
Pf growth 48h: inhibits P. falciparum growth in the first generation, 48 h | 310,000 compounds, 5.9% hits | P. falciparum luciferase growth in erythrocytes, 48 h | Potency, µM (highest dose often 28.7 µM), inactives show at the top dose activity change, negative = inhibition, hits mostly inhibitors | AID 504832; also: potency is read from the fitted curve at half-maximal effect
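Compounds are pin-transferred into medium, infected erythrocytes (2% hematocrit, 0.1% parasitemia final) are added, and plates sit one parasite generation at 37 C in 5% CO2. Detection reagent is then added and luminescence measured.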
HCMV antiviral: inhibitors of human cytomegalovirus; HFF cells, HCMV-luciferase reporter, 72 h; stronger effect = lower value; activity change, negative = inhibition, % at 57.5 µM; 410,000 compounds, 4.5% hits; in the data active = activity change below about -60%; inconclusive = no clear call, values can overlap the other calls; inactive = above about -39%
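Steps: HFFs plated, 16 h 37C; compounds added; HCMV-luciferase added to MOI 1 PFU/cell; 72 h 37C; OneGlo reagent, 5 min room temperature; luminescence read, normalized to controls.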
Lassa entry inh: blocks Lassa virus binding to or entry into cells. Lassa virus pseudotype entry inhibition, cell reporter. Potency, µM (series often up to 37.9 µM), for the others: at the highest dose activity change, negative = inhibition, hits mostly inhibitors. 300,000 compounds, 1.2% hits; calls by dose curve; tested in HEK293 cells; also: potency is read from the fitted curve at half-maximal effect; nearly all actives have a fitted effect of over 50% in size
HCV inhibitor: inhibitors of hepatitis C virus infection | 340,000 compounds, 3.4% hits | AID 651820 | Huh7.5.1 HCVcc-Cre infection, luciferase reporter, 44 h | Potency, µM (series often up to 41.8 µM), for the others: at the top dose activity change, negative = inhibition, most hits filed as inhibitors; also: potency is read from the fitted curve at half-maximal effect
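Reporter virus HCVcc-Cre (~0.5 moi) infects cells exposed to compound; seeding density 1,000 cells/well with 4 h settling beforehand. Luminescence, 15 sec read, taken 44 h post-infection following a 15 min RT substrate incubation.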
MARV entry inh: blocks Marburg virus binding to or entry into cells | Marburg virus pseudotyped entry inhibition, cell reporter | Potency, µM (titrated, usually from 37.8 µM), inactives show at the highest dose activity change, negative = inhibition, most hits filed as inhibitors | 300,000 compounds, 1.8% hits; calls by dose curve; tested in HEK293 cells; also: potency is read from the fitted curve at half-maximal effect
Pf growth 96h: P. falciparum growth inhibition at 96 hours. 320,000 compounds, 6.9% hits. Potency, µM (titrated, usually from 28.7 µM), inactives show at the top dose activity change, negative = inhibition, hits mostly inhibitors. AID 504834. P. falciparum luciferase reporter growth, 96 h; also: potency is read from the fitted curve at half-maximal effect
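Two parasite generations (96 h, 37 C, 5% CO2) of compound exposure in infected erythrocytes (0.05% parasitemia, 2% hematocrit). Luciferase-reporter P. falciparum; decreased luminescence indicates inhibited growth, aimed at apicoplast-acting delayed death.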
An asterisk follows results filed as active; ? = inconclusive; / = no result shown; ! = a repeat was not active; [ ] = remark or other dose. An excerpt weighted towards active compounds, which were near 14% of everything screened. Unless noted, calls follow the shape of the dose curve; as a rule, active = well fitted inhibition curve with a large enough effect; inconclusive = small, poorly fitted or top-dose-only effect, or another doubt; inactive = no such curve, though single readings can be large or run the other way. % is scaled to controls: 0 for no effect and ±100 for the full control effect.

SMILES	Pf growth 48h	HCMV antiviral	Lassa entry inh	HCV inhibitor	MARV entry inh	Pf growth 96h
Cc1cc(C)cc(N2C(=O)NC(=O)/C(=C\C=C\c3ccco3)C2=O)c1	0%	-99*	?	?	?	31%
O=C1NC(=Nc2ccccc2)S/C1=C\c1cccn1-c1ccccc1	/	-25	?	2.8µM*	?	?
COc1ccccc1NS(=O)(=O)c1cc(NC(=O)C2CCCC2)ccc1N1CCOCC1	?	-19	?	?	?	-49%
CCNS(=O)(=O)c1ccc(NC(=O)c2ccc(Cn3cc(Br)cn3)o2)cc1	-24%	?	-21%	?	?	12µM*
O=C(Nc1cccc(Cl)c1)Nc1csc([N+](=O)[O-])c1	3.7µM*	-97*	?	?	?	2.6µM*
COCCCNc1nc2c(c(=O)[nH]c(=O)n2C)n1C[C@@H](O)COc1ccccc1	/	/	/	/	20%	/
O=C(COC(=O)c1c2c(nc3ccccc13)/C(=C\c1ccco1)CC2)NC1CCCC1	/	-36	-11%	?	?	/
c1ccc(C2=Nn3c(nnc3-c3cc(-c4ccccc4)n[nH]3)SC2)cc1	?	-28	16µM*	?	?	/
CCOC(=O)C1=C(C)Nc2[nH]c(=O)[nH]c(=O)c2C1c1cccs1 (stereo not drawn)	20%	34	-3%	7%[8.37 µM]	26%	0%
COc1cc(C(c2c(C(=O)O)[nH]c3ccccc23)c2c(C(=O)O)[nH]c3ccccc23)ccc1OCc1ccccc1	0%	5	-2%[46.1 µM]	24%	?	13µM*
Cc1sc2ncnc(N(C)Cc3ccco3)c2c1C	/	-71*	-13%	?	-6%	-29%
CCN(C(=O)CSc1nnc(CNc2cccc(OC)c2)n1C1CCCCC1)C1CCS(=O)(=O)C1 (stereo not drawn)	?	12	-9%	?	11%	4.1µM*
Oc1ccc(C[C@H]2CNCCN2CCc2cccc3ccccc23)cc1	5.2µM*	-1	/	?	/	4.7µM*
CC(C)Sc1ccc([N+](=O)[O-])cc1C(=O)Nc1ccncc1	?	-27	-5%	-3%	-9%[46.1 µM]	1.2µM*
COC(=O)[C@H](Cc1ccccc1)N(C)S(=O)(=O)c1cccc(S(=O)(=O)N(C)[C@@H](Cc2ccccc2)C(=O)OC)c1	0%	-29	/	-26%	/	10µM*
Cc1ccccc1/C=C/C1=NCCN1	?	-32	?	-25%	11µM*	3%
CN1CCN(c2nc3c(c(=O)[nH]c(=O)n3C)n2CCSc2nc3ccccc3s2)CC1	0%	-4	/	3%	/	?
COc1ccc(-c2nn(-c3ccccc3)cc2/C=C2/SC(=S)N(CCC(=O)O)C2=O)cc1	?	?	-16%	36%	12%	?
COc1ccc2sc(N(CCCN(C)C)C(=O)c3ccc(S(=O)(=O)N4CCCc5ccccc54)cc3)nc2c1	7.4µM*	-15	?	?	?	8.3µM*
Cc1ccc(NC(=O)Cc2cn(C)c3ccccc23)cc1F	?	26	/	?	/	13%
CCN1C(=O)C2(c3ccccc31)c1c(oc3ccccc3c1=O)C(=O)N2CCOC (stereo not drawn)	/	-7	14%[46.1 µM]	/	8%[46.1 µM]	/
CCOc1ccc2[nH]c(=O)c(CN(Cc3ccco3)Cc3nnnn3Cc3ccccc3)cc2c1	-18%	-23	-13%	?	0%	-17%
CCC(=O)N1CCC1(C)C(=O)Nc1cccc2c1CCCC2 (stereo not drawn)	/	31	/	/	/	/
COc1ccc(NC(=S)Nc2ccccc2)c(OC)c1	-26%	-9	/	-24%	/	49%
COc1ccccc1C(=O)NNc1ncc(C)s1	12%	41	6%	8%	-10%	?
SMILES	Pf growth 48h	HCMV antiviral	Lassa entry inh	HCV inhibitor	MARV entry inh	Pf growth 96h
CCCCCC(O)(c1ccc(OC)cc1)C(CN1CCOCC1)c1ccccc1 (stereo not drawn)	1.7µM*	-61*	?	?	?	8%
COc1ccc(S(=O)(=O)N2CCC(n3cnc4cc(C(F)(F)F)ccc43)CC2)cc1	5.2µM*	-30	-1%	3%	-25%	-6%
CC(=O)Nc1ccc(S(=O)(=O)Oc2ccccc2N2C(=O)C3C4CCC(C4)C3C2=O)cc1 (stereo not drawn)	46%	-34	2.8µM*	/	10µM*	-15%
CCCc1cc(C(=O)Cc2ccc(C(=O)OCC)o2)c(O)cc1O	12µM*	-16	-28%	-20%	11%	12µM*
CCOc1cccc2sc(Nc3nc4ccc(NC(C)=O)cc4s3)nc12	?	-90*	?	4.5µM*	10µM*	?
CC(C)c1ccc(NC(=O)c2ccc3c(c2)CCCN3S(C)(=O)=O)cc1	/	-74*	-24%[46.1 µM]	/	?	/
CC1CCCCN1Cc1c(O)ccc2c(=O)c(-c3ccccc3)coc12 (stereo not drawn)	7%[0.00184 µM]	-69*!	-5%	?	?	37%
CC1(C)CC2(CC(c3cccs3)c3cc(Cl)c(O)cc3O2)NC(=S)N1 (stereo not drawn)	?	?	-20%	?	?	?
COC(=O)c1sccc1S(=O)(=O)N(CC(=O)NCc1ccc(C)cc1)c1ccccc1	/	3	-11%[46.1 µM]	/	/	/
N#C/C(C(=O)NCc1ccco1)=C1/SC=C(c2ccccc2)N1c1ccccc1	0%	?	-5%	16%	-24%	5.2µM*
Cc1ccccc1C(=O)NCC(=O)OC(C)C(=O)Nc1cccc(S(=O)(=O)N2CCOCC2)c1 (stereo not drawn)	3%	-30	-1%[46.1 µM]	5%	?	5%
O=C(OCC(=O)c1ccc([N+](=O)[O-])cc1)/C(=C/c1ccc(Cl)cc1)NC(=O)c1ccccc1	14%	-65*	6%	9%	2%	26%
CCC(=NCc1ccc2c(c1)OCO2)c1c(O)n(C2CCCCC2)c(=O)[nH]c1=O	?	?	13µM*	?	?	?
OCCC1CN(Cc2cccc3nonc23)CCN1Cc1ccsc1 (stereo not drawn)	10%	25	1%	2%	4%[46.1 µM]	50%
COc1ccccc1-c1nc2c(c(SCC(=O)Nc3ccccc3F)n1)Cc1c(CO)cnc(C)c1O2	/	-20	1%[46.1 µM]	/	/	/
CCN1CCCC1CNC(=O)c1cc(N)ccc1OC (stereo not drawn)	/	15	16%[46.1 µM]	15%	15%[46.1 µM]	/
CC(Sc1nc2c([nH]c3ccccc32)c(=O)n1-c1ccccc1)c1ccccc1 (stereo not drawn)	/	-83*	?	/	/	/
Cc1cccc(N=Nc2c(N)n[nH]c2-c2ccc(Cl)cc2)c1	?	?	-7%	?	?	?
CC(C)n1nnnc1SCC(=O)NNC(=O)C1CCCCC1	8%	40	2%	14%	-14%	9%
